Laboratory results as given in PubChem BioAssay (NCATS).
Records with an inconclusive call do not appear. Calls of active or inactive are those of the source. Unless noted, calls follow the shape of the dose curve; as a rule, active = well fitted curve in the direction sought with a large enough effect in the repeat runs; inconclusive = weak or mixed curves; inactive = no such curve, though single readings can be large; an effect the other way counts as inactive or inconclusive.

Assay: qHTS for compounds that reverse cellular toxicity of Amyloid beta (A-beta) peptide in yeast: LOPAC Validation Assay (AID 720559; active = well fitted curve in the direction sought with a large enough effect; an effect the other way counts as inactive or inconclusive;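 also: plate controls were DMSO for no effect and equimolar ferric chloride plus clioquinol rescue for full effect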)
Conditions: yeast expressing A-beta; series mostly up to 46.1 µM; growth rescue, positive = activation: at the top concentration
How it was run: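 Here, A-beta-toxic yeast grow with test compounds at 30 C for 48 hr before optical density at 600 nm is recorded; data are normalized against DMSO and the FeCl3-clioquinol control.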
In the case of `COC[C@H]1OC(=O)c2coc3c2[C@@]1(C)C1=C(C3=O)C2CCC(=O)[C@@]2(C)C[C@H]1OC(C)=O` (some centres undefined), the “growth rescue, positive = activation” value is reported as -57.7% (inactive). With `Cc1cccc(C)c1NC(=O)CN1CCCC1=O` the “growth rescue, positive = activation” value was -3.06% (inactive). In the case of `Cc1cccc(C)c1NC1=NCCCS1`, the “growth rescue, positive = activation” value is reported as -2.41% (inactive). In the case of `Cc1c(OCC(F)(F)F)ccnc1CS(=O)c1nc2ccccc2[nH]1` (centres undefined), the “growth rescue, positive = activation” value is reported as -61.4% (inactive). With `N#CC(C#N)=Cc1ccc(O)c(O)c1` the “growth rescue, positive = activation” value was -3.65% (inactive). For `CC[C@@H](CO)NC(=O)[C@@H]1C=C2c3cccc4c3c(cn4C)C[C@H]2N(C)C1`, the “growth rescue, positive = activation” value was -1.04% (inactive).

Assay: qHTS for Activators of Parkin Expression: LOPAC Validation Assay (NLuc Reporter) (AID 720572; active = well fitted curve in the direction sought with a large enough effect; an effect the other way counts as inactive or inconclusive)
Conditions: Parkin promoter NanoLuc reporter cells, luminescence, percent of positive control, DMSO as zero; series mostly up to 46.1 µM; activation: at the top concentration
How it was run: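 NLuc signal, read 10 min after reagent and following a prior FLuc read, is normalized to DMSO (0) and positive controls (100%). Cells: neuronal Parkin-promoter coincidence reporter line; compounds tested 7-point, 24 h, 37 C, 5% CO2.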
In the case of `COC[C@H]1OC(=O)c2coc3c2[C@@]1(C)C1=C(C3=O)C2CCC(=O)[C@@]2(C)C[C@H]1OC(C)=O` (some centres undefined), the “activation” value is reported as -6.88% (inactive). In the case of `Cc1cccc(C)c1NC(=O)CN1CCCC1=O`, the “activation” value is reported as -2.07% (inactive). In the case of `Cc1cccc(C)c1NC1=NCCCS1`, the “activation” value is reported as 0.0381% (inactive). For `CC[C@@H](CO)NC(=O)[C@@H]1C=C2c3cccc4c3c(cn4C)C[C@H]2N(C)C1`, the “activation” value was -4.1% (inactive).

Assay: qHTS for Activators of Parkin Expression: LOPAC Validation Assay (FLuc Reporter) (AID 720573; active = well fitted curve in the direction sought with a large enough effect; an effect the other way counts as inactive or inconclusive)
Conditions: Cell line, PRKN promoter firefly luciferase reporter, vehicle wells = 0, positive control = 100%; series mostly up to 46.1 µM; activation: at the top concentration
How it was run: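 Readout is FLuc luminescence from neuronal reporter cells (Parkin promoter, FLuc plus NLuc) after 24 h compound exposure in dose response. Values normalized to neutral DMSO and positive-control compounds.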
With `COC[C@H]1OC(=O)c2coc3c2[C@@]1(C)C1=C(C3=O)C2CCC(=O)[C@@]2(C)C[C@H]1OC(C)=O` (some centres undefined) the “activation” value was -17% (inactive). With `Cc1cccc(C)c1NC(=O)CN1CCCC1=O` the “activation” value was -3.75% (inactive). For `Cc1cccc(C)c1NC1=NCCCS1`, the “activation” value was 5.83% (inactive). For `Cc1cc2c(C(C)C)c(O)c(O)c(C=O)c2c(O)c1-c1c(C)cc2c(C(C)C)c(O)c(O)c(C=O)c2c1O`, the “activation” value was -48.4% (inactive). With `CC[C@@H](CO)NC(=O)[C@@H]1C=C2c3cccc4c3c(cn4C)C[C@H]2N(C)C1` the “activation” value was -8.74% (inactive).

Assay: qHTS assay for small molecule agonists of the antioxidant response element (ARE) signaling pathway measured by Nrf2-dependant transcriptional activity (AID 720636); also: potency is read from the fitted curve at half-maximal effect;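 as to activation: HepG2 cells with an ARE-driven luciferase reporter; % of control where 0% means no effect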
Conditions: ARE-luc HepG2, Nrf2 luciferase reporter, 16 h; series mostly up to 92.4 µM; activation: at the top concentration
How it was run: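 First, ARE-luc HepG2 cells attached for 6 hr at 37 C in 1% dialyzed FBS medium. Next, compound or DMSO was added and incubated 16 hr. Finally, ONE-Glo reagent was added and luminescence measured after 30 min.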
With `CC(C)(C)CC(C)(C)c1ccc(O)cc1` the “activation” value was -0.208% (inactive). For `Oc1ccccc1-c1ccccc1`, the Potency was “inactive”. For `Oc1ccc(Cl)cc1Cc1ccccc1`, the “activation” value was -0.479% (inactive). For `Oc1cccc2cccnc12`, the Potency was 42.2 µM (active). For `C[C@H]1O[C@@H](O[C@H]2[C@@H](O)C[C@H](O[C@H]3[C@@H](O)C[C@H](O[C@H]4CC[C@@]5(C)[C@H](CC[C@@H]6[C@@H]5CC[C@]5(C)[C@@H](C7=CC(=O)OC7)CC[C@]65O)C4)O[C@@H]3C)O[C@@H]2C)C[C@H](O)[C@@H]1O`, the “activation” value was -1.2% (inactive). For `CN(C)CCC=C1c2ccccc2CCc2ccccc21`, the “activation” value was -3.15% (inactive). In the case of `Clc1ccc(COC(Cn2ccnc2)c2ccc(Cl)cc2Cl)cc1` (centres undefined), the “activation” value is reported as -3.31% (inactive). For `O=c1oc2ccccc2c(O)c1C(CC(O)c1ccc(-c2ccc(Br)cc2)cc1)c1ccccc1` (centres undefined), the “activation” value was -3.57% (inactive). In the case of `O=c1[nH]c2ccccc2n1C1CCN(CCCC(c2ccc(F)cc2)c2ccc(F)cc2)CC1`, the “activation” value is reported as -4.81% (inactive). For `CCOP(=S)(OCC)Oc1cc(C)nc(C(C)C)n1`, the Potency was “inactive”. In the case of `Oc1cc(Cl)ccc1Oc1ccc(Cl)cc1Cl`, the “activation” value is reported as -3.5% (inactive). With `OCCOc1ccccc1` the Potency was “inactive”. With `Cc1cc2c(C(C)C)c(O)c(O)c(C=O)c2c(O)c1-c1c(C)cc2c(C(C)C)c(O)c(O)c(C=O)c2c1O` the “activation” value was -4.41% (inactive). For `c1ccc2c(c1)Nc1ccccc1S2`, the “activation” value was 1.81% (inactive).
